Measured values as given in the supplement of paper PMC5662767.
Counter-ions that a name gives are not always drawn.

System: Drosophila S2 cl14 SmoIP sensor cells
Assay: normalized SmoIP GFP fluorescence (untreated unstimulated = 0%, untreated Hh-stimulated = 100%); higher = more Smo activation sensor fluorescence
Settings: compound concentration: 2 uM, 24 h
[1] = stimulation: Hh conditioned medium (+Hh)
[2] = stimulation: mock conditioned medium (-Hh)
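Further: flow cytometry read-out as median GFP intensity of gated cells, compounds added 30 min before Hh-conditioned or mock medium, mock-treated cells serving as unstimulated baseline.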

| SMILES | normalized SmoIP GFP fluorescence [1] [%] | normalized SmoIP GFP fluorescence [2] [%] |
| --- | --- | --- |
| O=C(O)CC[C@H]1CC[C@@](c2cc(F)ccc2F)(S(=O)(=O)c2ccc(Cl)cc2)CC1 | 114 | 2.32 |
| CC(=O)S[C@@H]1CC2=CC(=O)CC[C@]2(C)[C@H]2CC[C@@]3(C)[C@@H](CC[C@@]34CCC(=O)O4)[C@H]12 [spironolactone] | 102 | -4.58 |
| Cc1ccc(-c2c(-c3nn(C)c4ncnc(N5CC[C@H](N6CCCCC6)C5)c34)cnn2C)cc1 | 114 | -2.71 |
| Nc1nc(N)c2nc(-c3cccc(O)c3)c(-c3cccc(O)c3)nc2n1 | 110 | -5.01 |
| CN(C)CCC(c1ccc(Cl)cc1)c1ccccn1 (centres undefined) [Chlorpheniramine-maleate] | 106 | -12.2 |
| CC(=O)O[C@H]1CC[C@@]2(C)C(=CCC3C2CC[C@]2(C)C(c4cccnc4)=CCC32)C1 (some centres undefined) [Abiraterone-Acetate-CB7630] | 106 | -12.7 |
| O=C(NNc1ccccc1)c1ccncc1 | 105 | -2.71 |
| CC1=C(/C=C/C(C)=C/C=C/C(C)=C\C(=O)O)C(C)(C)CCC1 [Isotretinoin] | 106 | -7.27 |
| Cn1cc(-c2ccc3nnc(C(F)(F)c4ccc5ncccc5c4)n3n2)cn1 | 96.1 | -2.42 |
| CN1CCC(=C2c3ccccc3CCc3cccnc32)CC1 [azatadine-dimaleate] | 114 | 4.79 |
| Cn1cc(-c2ccc3c(c2)CCN3C(=O)Cc2cccc(C(F)(F)F)c2)c2c(N)ncnc21 | 131 | 39.3 |
| CCN1CCN(Cc2ccc(-c3cc4c(N[C@H](C)c5ccccc5)ncnc4[nH]3)cc2)CC1 | 97 | 6.52 |
| O=C(O)c1cccc(-c2noc(-c3ccccc3F)n2)c1 | 116 | -0.662 |
| CC(C)NCC(O)c1ccc(O)c(O)c1 (centres undefined) [Isoprenaline-hydrochloride] | 141 | -14.1 |
| CC(C)C[C@H](NC(=O)CNC(=O)c1cc(Cl)ccc1Cl)B(O)O | 82.1 | 26 |
| CN1CCc2nc(C(=O)N[C@@H]3C[C@@H](C(=O)N(C)C)CC[C@@H]3NC(=O)C(=O)Nc3ccc(Cl)cn3)sc2C1 [edoxaban] | 106 | -1.34 |

| SMILES | normalized SmoIP GFP fluorescence [1] [%] | normalized SmoIP GFP fluorescence [2] [%] |
| --- | --- | --- |
| CNC(=O)c1ccccc1Sc1ccc2c(/C=C/c3ccccn3)n[nH]c2c1 [Axitinib] | 142 | 28.7 |
| COCCOC(=O)C1=C(C)NC(C)=C(C(=O)OC/C=C/c2ccccc2)C1c1cccc([N+](=O)[O-])c1 (centres undefined) [Cilnidipine] | 112 | 2.97 |
| CNC(=O)c1cc(Oc2ccc(NC(=O)Nc3cc(C(C)(C)C)nn3-c3ccc4ncccc4c3)c(F)c2)ccn1 | 183 | 0.605 |
| NCCc1c[nH]cn1 [histamine-2hcl] | 104 | 1.21 |
| CC(C)c1cnn2c(NCc3ccccc3)cc(NCCCCCCN)nc12 | 105 | 10.7 |
| CCC[C@H](NC(=O)[C@@H]1[C@H]2CCC[C@H]2CN1C(=O)[C@@H](NC(=O)[C@@H](NC(=O)c1cnccn1)C1CCCCC1)C(C)(C)C)C(=O)C(=O)NC1CC1 [Telaprevir(VX-950)] | 120 | 1.03 |
| CNCC[C@@H](Oc1ccccc1C)c1ccccc1 [atomoxetine-hydrochloride] | 104 | -0.264 |
| NC(=O)c1ccc(N(C(N)=O)c2c(F)cccc2F)nc1-c1ccc(F)cc1F | 103 | -3.5 |
| CN(C)CCC=C1c2ccccc2CCc2ccccc21 [amitriptyline-hydrochloride] | 104 | -3.27 |
| Nc1ncnc2n[nH]c(Nc3ccc(F)cc3)c12 | 89.9 | 2.64 |
| CC(=O)Oc1cc2c(s1)CCN(C(C(=O)C1CC1)c1ccccc1F)C2 (centres undefined) [Prasugrel] | 107 | -2.42 |
| CCNC(=O)[C@H]1O[C@@H](n2cnc3c(N)nc(NCCc4ccc(CCC(=O)O)cc4)nc32)[C@H](O)[C@@H]1O | 148 | -8.77 |
| COc1cc(F)c(C(C)C)cc1-c1ccc(C(F)(F)F)cc1CN1C(=O)O[C@H](c2cc(C(F)(F)F)cc(C(F)(F)F)c2)[C@@H]1C [anacetrapib-mk-0859] | 146 | -8.59 |
| CC(C)NC[C@@H](C(=O)N1CCN(c2ncnc3c2[C@H](C)C[C@H]3O)CC1)c1ccc(Cl)cc1 | 103 | -1.12 |
| CN(C[C@@H]1COCCO1)S(=O)(=O)Nc1ccc2ccc3ncc(-c4cnn(C)c4)cc3c(=O)c2c1 | 79.1 | 16.3 |
| CN(C)Cc1cccc(N=C(c2ccccc2)c2c(O)[nH]c3cc(C(=O)N(C)C)ccc23)c1 | 86.4 | -3.71 |
